# Most compounds without a hit are left out; they make up all but 6.8% or so of the library.
# Tcruzi prolif = inhibitors of T. cruzi proliferation | T. cruzi beta-gal in NIH3T3, GalScreen luminescence, 90 h | 5.9% of 77,000 active | AID 624255 | inhibition, % at 8.34 µM;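 active = mean inhibition above about 93%, with at least 55% of replicates each passing it, limit read from the data, passing the limit was not always enough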
# Pf Dd2 growth = inhibitors of Plasmodium falciparum Dd2 growth; P. falciparum Dd2 growth, SYBR Green, 72 h; active compounds read low; AID 1159554; 2.3% of 94,000 active; activity change, % at 10 µM; in the data active = activity change below about -80%
# C diff HTS = inhibitors of Clostridium difficile growth; Clostridium difficile clinical isolate growth, OD600, 24 h; active compounds read low; growth activity, negative = inhibition, % at 16 µg/mL (by protocol); 0.25% of 86,000 active;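 active = mean growth activity at or below -80% and every replicate also at or below -80%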
# A number is an active result; n = inactive; u = inconclusive; x = not tested or not shown; ! = not confirmed by another sample.
SMILES,Tcruzi prolif,Pf Dd2 growth,C diff HTS
COc1ccc(CN2CC3(C2)CN(C(=O)CN(C)C)[C@@H](CO)c2[nH]c4cc(OC)ccc4c23)cc1,x,-85.9,n
COc1ccccc1C#Cc1ccc([C@H]2[C@@H](C#N)N(C(=O)C3CCCC3)[C@@H]2CO)cc1,x,-87,n
N#Cc1ccc(-c2ccc([C@@H]3[C@@H]4CN(S(=O)(=O)c5ccc(-c6ccccc6)cc5)C[C@H]3N4)cc2)cc1,x,n,n
C[C@H](CO)N1C[C@H](C)[C@H](CN(C)C(=O)Nc2cccc(C(F)(F)F)c2)OCc2ccccc2-c2c(n(C)c3ccccc23)C1=O,x,n,n
C[C@H]1CN([C@@H](C)CO)C(=O)c2c(c3ccccc3n2C)-c2ccccc2CO[C@@H]1CN(C)C(=O)Nc1cccc(Cl)c1Cl,x,-84,n
C[C@H]1CCCCO[C@H](CN(C)C(=O)Nc2cccc3ccccc23)[C@@H](C)CN([C@@H](C)CO)C(=O)c2cc(NC(=O)C3CCCCC3)ccc2O1,n,-86,n
C[C@H]1CCCCO[C@@H](CN(C)C(=O)Nc2ccc(F)cc2)[C@@H](C)CN([C@@H](C)CO)C(=O)c2cc(NC(=O)C3CCCCC3)ccc2O1,n,n,n
C[C@@H]1CN([C@@H](C)CO)C(=O)c2cc(NS(=O)(=O)c3cccs3)ccc2O[C@@H](C)CCCCO[C@H]1CN(C)C(=O)Nc1ccc(F)cc1,n,-81,n
COc1ccc(CN2C[C@H](C)[C@@H](OC)CN(C)C(=O)c3ccc(NC(=O)c4nc5ccccc5s4)cc3OC[C@@H]2C)cc1,n,-90,n
C[C@H]1CN([C@@H](C)CO)C(=O)Cc2cc(NC(=O)CCCCCC(=O)Nc3ccccc3N)ccc2O[C@@H]1CN(C)C(=O)Nc1ccc(F)cc1,x,n,n
C[C@H]1CN([C@@H](C)CO)S(=O)(=O)c2ccc(C#Cc3ccccn3)cc2O[C@@H]1CN(C)C,x,n,n
C[C@H](CO)N1C[C@H](C)[C@H](CN(C)C(=O)Nc2ccc(C(F)(F)F)cc2)Oc2ccc(NC(=O)Cc3cn(C)c4ccccc34)cc2C1=O,n,n,n
C[C@H]1CN([C@@H](C)CO)S(=O)(=O)c2ccc(C3=CCCC3)cc2O[C@H]1CN(C)C(=O)C1CC1,n,n,x
O=C(NC[C@@H]1CC[C@H]2[C@H](CN2Cc2cc(-c3ccccc3)on2)O1)c1ccc2c(c1)OCO2,x,-90,n
CCCNC(=O)N(C)C[C@@H]1Oc2cc(C3=CCCC3)ccc2S(=O)(=O)N([C@@H](C)CO)C[C@H]1C,x,n,n
COc1ccc(NC(=O)N(C)C[C@H]2OCCCC[C@@H](C)Oc3ccc(NC(=O)C4CCCCC4)cc3C(=O)N([C@H](C)CO)C[C@H]2C)cc1,n,n,n
CCC(=O)N1CC2(CN[C@H](CO)c3c2c2ccc(OC)cc2n3C)C1,x,n,x
C[C@H]1CN([C@@H](C)CO)C(=O)c2cccc(NC(=O)Nc3ccc(F)cc3)c2O[C@H]1CN(C)C(=O)Nc1cccc2ccccc12,n,n,n
C[C@@H]1CN([C@@H](C)CO)S(=O)(=O)c2ccc(-c3ccccc3)cc2O[C@@H]1CN(C)C(=O)Nc1ccccc1F,n,n,x
O=C(C1CCCC1)N1CC[C@@H]2[C@H](CO)Nc3ccc(C4=CCCCC4)cc3[C@@H]21,x,-83,n
CCCNC(=O)N1CC2(C1)[C@H](c1ccccc1)[C@@H](CO)N2Cc1ccc(F)cc1,x,n,n
C[C@@H]1CN([C@@H](C)CO)S(=O)(=O)c2ccc(-c3ccncc3)cc2O[C@@H]1CN(C)Cc1ccccc1,n,n,n
CCCNC[C@@H]1[C@@H](c2ccc(C3=CCCC3)cc2)[C@@H](CO)N1C(=O)C1CCCC1,x,-92,n
C[C@@H]1CCCCO[C@@H](CN(C)Cc2ccc(C(F)(F)F)cc2)[C@H](C)CN([C@@H](C)CO)C(=O)c2cc(NC(=O)Cc3ccccc3)ccc2O1,n,-86,x
CCC(=O)N1CC2(CN(Cc3ccccc3Cl)C2)c2c([nH]c3cc(OC)ccc23)[C@H]1CO,x,n,n
SMILES,Tcruzi prolif,Pf Dd2 growth,C diff HTS
COc1ccc2c3c([nH]c2c1)[C@@H](CO)N(Cc1cccnc1)CC31CCN(C(=O)c2cccnc2)CC1,x,n,n
C/C=C/c1ccc([C@H]2[C@@H](CO)N(CC3CC3)C23CN(C(=O)COC)C3)cc1,x,n,n
Fc1cccc(-c2ccc(C3[C@@H]4CN(Cc5ccccc5F)C[C@H]3N4)cc2)c1 (stereo partly specified),x,n,-101
O=C(C1CCCC1)N1CC2(C1)[C@@H](c1ccccc1)[C@@H](CO)N2CCC(F)(F)F,x,n,n
COc1ccc2c3c(n(C)c2c1)[C@@H](CO)N(CC1CC1)CC31CCN(C(=O)Nc2c(C)noc2C)CC1,x,n,n
O=C(NCC[C@H]1CC[C@@H](NC(=O)C2CC2)[C@@H](CO)O1)Nc1ccc(C(F)(F)F)cc1,n,n,-100
CN1C(=O)c2cc(NC(=O)NC3CCCC3)ccc2OC[C@H]2O[C@H](CC(=O)NCC3CC3)CC[C@@H]21,n,n,n
CO[C@H]1CN(C)C(=O)c2ccc(NC(=O)Nc3cccc(F)c3)cc2OC[C@H](C)NC[C@H]1C,n,n,x
Cc1noc(C)c1NC(=O)Nc1ccc2c(c1)C(=O)N([C@H](C)CO)C[C@@H](C)[C@H](CN(C)C(=O)Nc1ccc(C(F)(F)F)cc1)OCCCC[C@H](C)O2,n,-84,n
COCC(=O)N1CC(=O)N2[C@H](C1)[C@H](c1ccc(-c3cccnc3)cc1)[C@@H]2CO,x,n,n
COc1ccc(-c2ccc([C@@H]3[C@H](CO)N4CCCCN(S(=O)(=O)c5cccs5)C[C@@H]34)cc2)cc1,n,n,n
COc1ccc2c3c(n(C)c2c1)[C@@H](CO)N(C(=O)C1CC1)CC31CN(C(=O)Nc2cccc(F)c2)C1,x,-88,n
C[C@@H]1CN([C@H](C)CO)C(=O)c2cc(NC(=O)Nc3ccccc3)ccc2O[C@@H](C)CCCCO[C@@H]1CN(C)CC1CCCCC1,n,u,n
CN(C)C(=O)c1cccc(-c2ccccc2[C@H]2[C@@H](C#N)N(C(=O)C3CC3)[C@@H]2CO)c1,x,n,n
Cc1noc(C)c1NC(=O)N(C)C[C@H]1Oc2ccc(NC(=O)Nc3ccc(F)cc3)cc2CC(=O)N([C@@H](C)CO)C[C@H]1C,n,n,n
CCC(=O)N[C@@H]1C[C@@H]2O[C@H](CO)CC[C@@H]2O[C@@H]1CCc1ccc(-c2cccc(OC)c2)cc1,x,n,n
